Results with a measured potency or affinity are listed apart. The source made the active and inactive calls.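 How the source made its calls: active means compounds lowering cell ATP signal whose fitted half-maximal concentration is at most twice the top tested dose; inconclusive means flat curve with 30 to 70% signal loss, or poor fit; inactive means the rest.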

These results are taken from PubChem BioAssay AID651949 (Broad Institute, 2012).

The experiment in a line: HEK293T cell cytotoxicity, dose response, cytotoxicity control, CellTiter-Glo luminescence, dry powder, set 6 (AID 651949).

As to `CCSc1nnc(-c2ccccc2)o1`, the result was inactive.

In the case of `[O-][n+]1ccccc1CSc1nnc(-c2ccccc2)o1`, the result was inactive.

As for `c1ccc(CSc2nnc(-c3cccnc3)o2)cc1`, the call was inactive.

In the case of `FC(F)(F)c1ccc(CSc2nnc(-c3ccccc3)o2)cc1`, the call was inactive.

Regarding `c1ccc(-c2nnc(SCCN3CCN(c4ccccc4)CC3)o2)cc1`, the result was inactive.

Turning to `Cc1nnc(SCc2ccccc2)o1`, the compound was classed as inactive.

On to `FC(F)(F)c1cccc(-c2nnc(SCc3ccccc3)o2)c1`, for which the compound was classed as inactive.

Take `Fc1ccc(Cn2cc(CSc3nnc(C4CCCC4)o3)nn2)cc1`: the outcome was inactive.

Regarding `FC(F)(F)CNCCSc1nnc(-c2ccccc2)o1`, the compound was called inactive.

As to `Cc1cccc(-c2nnc(SCc3ccccc3)o2)c1`, the call was inactive.

Turning to `Clc1ccc(-c2nnc(SCc3ccccn3)o2)cc1`, the call was inactive.

`c1ccc(Cn2cc(CSc3nnc(-c4ccccc4)o3)nn2)cc1`: the compound was classed as inactive.

As for `c1ccc(Sc2nnc(-c3ccccc3)o2)cc1`, the compound was classed as inactive.

In the case of `c1ccc(CCc2nnc(-c3ccccc3)o2)cc1`, the call was inactive.

Turning to `c1ccc(CSc2nnc(-c3ccccc3)s2)cc1`, the result was inactive.

In the case of `N#Cc1cccc(CSc2nnc(-c3ccccc3)o2)c1`, the compound was called inactive.

With `Fc1ccc(CSc2nnc(-c3cccnc3)o2)cc1`, the call was inactive.

Consider `N#Cc1cccc(-c2nnc(SCc3ccccc3)o2)c1`, for which the outcome was inactive.

`c1ccc(-c2nnc(SCC3CC3)o2)cc1`: the result was inactive.

With `c1ccc(COc2nnc(-c3ccccc3)o2)cc1`, the outcome was inactive.

Regarding `Cc1ccccc1-c1nnc(SCc2ccccc2)o1`, the result was inactive.

`c1ccc(CSc2nnc(-c3cccnc3)o2)nc1`: the result was inactive.

For the compound `c1ccc(CSc2ncc(-c3ccccc3)o2)cc1`, the compound was classed as inactive.
